Measurements as given in PubChem BioAssay AID1619 (SRMLSC, 2009).
The campaign covered roughly 220,000 compounds. About 830 (0.38%) were called active.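 Rule for the calls: active = compound inhibiting the enzyme by more than half at any dose during confirmatory dose-response retesting; inconclusive = strong single-dose inhibitors picked by rank but not retested; inactive = the rest.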 Only a sample is shown. Potency and affinity values are given separately.

What follows are molecules tested against Leucine aminopeptidase (Plasmodium falciparum (isolate 3D7)) (UniProt Q8IL11) (assay: P. falciparum M17LAP inhibitors, primary screen, biochemical, fluorogenic H-Leu-NHMec substrate, 1536-well (AID 1619;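 note: plate controls were full reaction with DMSO carrier for no effect and no enzyme background for full effect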)). Details: recombinant M17LAP, H-Leu-NHMec fluorogenic kinetic assay; at 30 µM; hits give high values.
Leucine aminopeptidase (Plasmodium falciparum (isolate 3D7)), sequence (Q8IL11 whole entry, looked up): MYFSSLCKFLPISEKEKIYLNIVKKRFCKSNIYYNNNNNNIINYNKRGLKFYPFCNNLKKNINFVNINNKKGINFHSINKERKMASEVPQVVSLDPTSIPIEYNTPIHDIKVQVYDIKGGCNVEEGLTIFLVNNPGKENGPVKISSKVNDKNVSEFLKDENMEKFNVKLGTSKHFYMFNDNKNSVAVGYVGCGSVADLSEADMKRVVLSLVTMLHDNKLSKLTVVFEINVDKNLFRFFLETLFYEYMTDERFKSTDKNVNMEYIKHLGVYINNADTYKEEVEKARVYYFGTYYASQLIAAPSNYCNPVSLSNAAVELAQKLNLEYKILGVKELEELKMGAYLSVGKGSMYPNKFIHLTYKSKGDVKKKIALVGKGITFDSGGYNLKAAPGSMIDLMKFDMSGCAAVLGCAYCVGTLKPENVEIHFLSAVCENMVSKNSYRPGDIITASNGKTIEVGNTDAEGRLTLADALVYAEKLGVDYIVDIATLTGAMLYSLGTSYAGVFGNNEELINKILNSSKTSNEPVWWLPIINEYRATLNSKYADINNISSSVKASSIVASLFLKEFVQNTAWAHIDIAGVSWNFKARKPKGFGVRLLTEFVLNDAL

inhibition, inactive:
Cc1cc(-c2ccco2)n(CC(=O)NCCN(C)C)n1 -1.86%
CCCCNC(=O)NC12CC3CC(CC(C3)C1)C2 3.38%
S=C(Nc1ccccc1Cl)NC1CC2CCCC(C1)N2C1CC1 (centres undefined) 19.9%
COc1ccc(-c2noc(=O)[nH]2)cc1 -9.72%
COc1ccc(-c2nc3ccccc3[nH]2)cc1 12.5%
O=C(CCn1c(=O)oc2ccccc21)Nc1nccs1 0.79%
Nc1cc(C2CCCC2)nn1-c1ccccc1 16.1%
Cc1nn(CC(=O)NCCCN2CCOCC2)c(C)c1[N+](=O)[O-] 3.72%
COC(=O)NCc1cc2cc(Cl)ccc2[nH]1 8.05%
O=S(=O)(N/N=C\C=C\c1ccccc1)c1ccc(Br)cc1 31.2%
O=S(=O)(Nc1ccn(-c2ccccc2)n1)c1ccc(Br)cc1 21.4%
Cc1ccc(C(=O)Nc2ccccc2C(=O)N2CC3(C)CC2CC(C)(C)C3)cc1 (centres undefined) -0.05%
COc1ccc(C[C@H]2CN3C(=NC[C@@H]3C(C)C)N2C[C@H](C)NC(=O)c2ccc(C)c(Br)c2)cc1 -1.28%
COc1ccc2c(c1OC)C(=O)OC2Nc1nc(-c2cc3cc([N+](=O)[O-])ccc3oc2=O)cs1 (centres undefined) 42.4%
COc1ccc2c(c1OC)C(=O)OC2Nc1nc(-c2cc3cc(Br)ccc3oc2=O)cs1 (centres undefined) -3.55%
CSc1nsc(SC)c1CO -0.7%
CC(=O)Nc1c(O)nc(SCC(=O)Nc2c(C)cccc2C)[nH]c1=O 13.4%
CC(=O)Nc1c(O)nc(SCC(=O)Nc2ccc(C(C)=O)cc2)[nH]c1=O 21.4%
Cc1cccc(NC(=O)CSc2nc3c(c(=O)[nH]2)CCCC3)c1C 12.7%
Cc1cccc(NC(=O)CSc2nc(C)c(Cc3ccccc3)c(=O)[nH]2)c1 -0.73%
Cc1cccc(NC(=O)CSc2nc3nc(C)cc(C)c3c(=O)[nH]2)c1 15.8%
Cc1cccc(NC(=O)CSc2nc3c(c(=O)[nH]2)CCC3)c1C 49.7%
S=c1[nH]ncn1/N=C/c1cccc(Oc2ccccc2)c1 13.2%
Cc1ccc(CNc2ccc(S(=O)(=O)N3CCOCC3)cc2[N+](=O)[O-])cc1 -4.05%
CCCC1C2C(=O)N(c3ccccc3)C(=O)C2ON1c1ccccc1 (centres undefined) -10.4%
CCc1ccc(OC(=O)c2ccn(CC)n2)cc1 2.96%
CCOC(=O)c1c(C)[nH]c(C)c1C(=O)COC(=O)c1ccc(O)cc1 0.26%
O=C(O)c1ccccc1-c1ccccc1C(=O)Nc1ccccc1 -2.4%
Cc1ccc(NC(=O)c2ccccc2-c2ccccc2C(=O)O)cc1C 4.01%
O=C(CSc1nc2ccc(NC(=O)C3CCCCC3)cc2s1)NCC1CCCO1 (centres undefined) 2.95%
O=C(Nc1ccc(N2C(=O)C3CCCCC3C2=O)cc1Cl)c1cccs1 (centres undefined) -2.37%
Cc1cc(C(=O)COC(=O)c2ccc[nH]c2=O)c(C)n1C 14.9%
Cc1cc(C(=O)COC(=O)c2ccc(O)cc2)c(C)n1CCc1ccc(F)cc1 13.2%
Cc1cc(C(=O)COC(=O)C2=NNC(=O)CC2)c(C)n1-c1ccccc1 7.43%
COCCn1c(C)cc(C(=O)COC(=O)c2ccc[nH]c2=O)c1C 49.1%
Cc1cc(C(=O)COc2ccccc2C(N)=O)c(C)n1C1CC1 -2.25%
Cc1ccc(-n2c(C)cc(C(=O)COC(=O)c3c(C)noc3C)c2C)cc1 0.29%
Cc1ccc(-n2c(C)cc(C(=O)COC(=O)C3=NNC(=O)CC3)c2C)cc1 30.1%
Cc1cc(C(=O)COC(=O)c2ccc[nH]c2=O)c(C)n1-c1ccccc1F 8.77%
CCCn1c(SCC(=O)NC(=O)Nc2ccc(C)cc2C)n[nH]c1=O -6.72%
O=C(Cn1ccc([N+](=O)[O-])n1)NCCc1c[nH]c2ccccc12 -5.35%
C=CCn1c(=O)c2ccccc2n2c(SCC(=O)Nc3sc(C(=O)N(CC)CC)c(C)c3C(=O)OCC)nnc12 1.64%
O=C(N/N=C/c1ccc2c(c1)OCO2)c1cc(-c2ccc(F)cc2)nc2ccccc12 8.91%
CCCCn1nnnc1NCc1ccc(N2CCCC2)cc1 2.89%
COc1cccc(-n2cn[nH]c2=S)c1 -0.99%
O=C(NC1CCCC1)C(c1ccc(N2CCOCC2)cc1)N(Cc1ccco1)C(=O)c1ccco1 (centres undefined) 6.04%
COCC(=O)OCC(=O)c1cc(C)n(-c2ccc(Br)cc2)c1C 1.88%
CCOC(=O)c1cc(C)n(-c2ccc(OC)c(OC)c2)c1C 0.75%
Cc1ccc(-n2c(C)cc(C(=O)COc3c(CO)cc(F)cc3CO)c2C)cc1C 11.4%
CCC(=O)OCC(=O)c1cc(C)n(-c2ccc(Br)cc2)c1C 0.2%
COc1cc(C(=O)Nc2ccccc2-c2nnn(CC(N)=O)n2)cc(OC)c1OC -3.22%
C=CCn1c(-c2cccnc2Cl)nc2cc(Cl)c(Cl)cc21 -5.48%
Cc1noc(C)c1C(=O)NCCCc1ccccc1 6.89%
Cc1cc(C(=O)OCC(=O)N2CC(C)CC(C)C2)c(C)o1 (centres undefined) 40.9%
Cc1cc(C(=O)OCC(=O)N2c3ccccc3CC2C)c(C)o1 (centres undefined) -1.01%
O=C(O)c1cc2c(ccc3ccccc32)o1 6.36%
Cc1nn(C)c(C)c1S(=O)(=O)N1CCC(C(=O)NCC2COc3ccccc3O2)CC1 (centres undefined) 17.1%
Cn1c(C(=O)O)c(CC(=O)Nc2ccc3c(c2)OCCO3)c2ccccc21 -6.24%
O=C(CN1C(=O)C2C3C=CC(C3)C2C1=O)NCc1ccccc1 (centres undefined) 18.9%
Cn1c(=O)cc(SCC(=O)NCC2COc3ccccc3O2)c2ccccc21 (centres undefined) -4.89%
Cn1c(=O)oc2cc(S(=O)(=O)N3CCC(C(=O)NCC4COc5ccccc5O4)CC3)ccc21 (centres undefined) 3.08%
CCC1Oc2ccc(C)cc2N(CC(=O)NCC2COc3ccccc3O2)C1=O (centres undefined) 16.1%
O=C(Cn1ccc2ccccc2c1=O)NCC1COc2ccccc2O1 (centres undefined) 10.9%
O=C(CCC1COc2ccccc2O1)NCC1COc2ccccc2O1 (centres undefined) 15.9%
